Screen size: about 220,000 compounds; about 910 (0.41%) were called active. Shown is part of a subset that was picked to be rich in actives. Measured potencies and affinities stand elsewhere. A number with no mark means an inactive call.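 The calls were made as follows: active = primary inhibition above the hit cutoff, then over 50% inhibition at one or more dose response concentrations (cut at about 23% in these data, passing the limit was not always enough); inconclusive = conflicting primary data, or primary hits not chosen for dose response; inactive = low primary inhibition, or under 50% at every dose.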

The values that follow come from PubChem BioAssay AID1445 (SRMLSC, 2008).

Sequence of Aminopeptidase N (Plasmodium falciparum (isolate 3D7)) (O96935 whole entry, looked up): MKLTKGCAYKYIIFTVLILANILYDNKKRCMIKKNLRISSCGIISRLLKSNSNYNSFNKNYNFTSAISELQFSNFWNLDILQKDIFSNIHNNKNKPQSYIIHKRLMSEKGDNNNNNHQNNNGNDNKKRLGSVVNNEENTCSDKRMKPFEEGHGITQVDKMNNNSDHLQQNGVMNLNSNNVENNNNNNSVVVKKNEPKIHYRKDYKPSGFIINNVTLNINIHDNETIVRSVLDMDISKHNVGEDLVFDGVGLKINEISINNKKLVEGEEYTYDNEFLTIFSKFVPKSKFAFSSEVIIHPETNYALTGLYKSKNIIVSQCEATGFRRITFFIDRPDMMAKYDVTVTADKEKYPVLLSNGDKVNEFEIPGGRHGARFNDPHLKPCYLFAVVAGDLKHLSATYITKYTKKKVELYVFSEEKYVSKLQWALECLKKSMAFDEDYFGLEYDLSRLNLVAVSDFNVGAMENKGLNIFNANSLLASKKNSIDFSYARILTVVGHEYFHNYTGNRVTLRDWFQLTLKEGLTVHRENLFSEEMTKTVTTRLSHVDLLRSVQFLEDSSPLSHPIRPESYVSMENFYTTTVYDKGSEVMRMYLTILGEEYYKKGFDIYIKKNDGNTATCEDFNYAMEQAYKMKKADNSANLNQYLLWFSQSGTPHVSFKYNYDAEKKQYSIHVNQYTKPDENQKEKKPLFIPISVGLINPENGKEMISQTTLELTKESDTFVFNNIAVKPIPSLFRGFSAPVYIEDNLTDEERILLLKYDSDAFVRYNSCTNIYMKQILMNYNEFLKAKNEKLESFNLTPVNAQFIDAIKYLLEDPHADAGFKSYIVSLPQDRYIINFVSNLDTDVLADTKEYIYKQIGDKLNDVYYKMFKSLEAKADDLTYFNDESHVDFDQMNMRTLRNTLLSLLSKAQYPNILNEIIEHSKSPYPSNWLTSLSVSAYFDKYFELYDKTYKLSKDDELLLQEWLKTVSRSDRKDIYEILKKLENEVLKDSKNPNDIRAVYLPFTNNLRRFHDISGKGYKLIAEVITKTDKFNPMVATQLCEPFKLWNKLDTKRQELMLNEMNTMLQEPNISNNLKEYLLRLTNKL

The assay addresses Aminopeptidase N (Plasmodium falciparum (isolate 3D7)) (UniProt O96935). Put plainly: malaria alanyl aminopeptidase activity blockers – biochemical, fluorogenic H-Leu-NHMec substrate, 1536-well (AID 1445).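 Also: plate controls were DMSO full reaction for no effect and no enzyme background for full effect.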 Conditions: recombinant M1AAP, H-Leu-NHMec fluorogenic kinetic assay; at 30 µM, hits give high values unless noted.
Consider `CN(Cc1cnccn1)Cc1c(C(=O)N2CCc3ccccc3C2)nc2ccc(Cl)cn12`, for which the inhibition (commonly the drop in the measured response relative to a control, in per cent) is 1.48%.
With `Cc1ccc(CSC2=Nc3ccccc3C3=NC(CCC(=O)NCc4ccco4)C(=O)N23)cc1` (centres undefined), the inhibition was 14.5%.
For `CC1=CSC2=NC(=O)/C(=C\c3cccn3-c3ccccc3)C(=N)N12` the value was 5.41%; for `COc1cc(/C=C(/C#N)c2nc(-c3cc4ccccc4oc3=O)cs2)cc([N+](=O)[O-])c1O`, 11%; for `O=C(O)c1ccc(N2C(=O)c3cccc4c(C(=O)O)ccc(c34)C2=O)cc1`, 10.1%.
In the case of `Cc1ccc(S(=O)(=O)N2C(=O)/C(=C3\SC(=S)NC3=O)c3ccccc32)cc1`, the inhibition is 16.8%.
`O=C(NC1CCCCCCC1)c1ccc2c(c1)N(Cc1ccc(F)cc1)C(=O)CS2=O` (centres undefined): the inhibition was 23.5% (active).
Take `CCN1C(=O)S/C(=C/c2c(OCc3ccc(C(=O)O)cc3)ccc3ccccc23)C1=O`: the inhibition was 9.62%.
For the compound `Cc1ccc(S(=O)(=O)Nc2nc(C)c(C(=O)Nc3ccccc3)s2)cc1`, the inhibition is 4.37%.
For `CC(=O)Nc1ccc(-c2ccccc2)s1` the value was 25.4% (active).
In the case of `c1ccc(NC2=Nc3cccc4cccc2c34)cc1` it was 1.68%.
In the case of `COc1ccc(NC(=O)C2CCCN(S(=O)(=O)c3ccc4c(c3)oc(=O)n4C)C2)cc1OC` (centres undefined) it was 3.43%.
As for `CCOc1ccc(Br)cc1S(=O)(=O)Nc1ccc(NC(=O)c2ccccc2C)cc1`, the inhibition is 7.33%.
In the case of `O=C(NCc1ccc2c(c1)OCO2)C1CC(=O)N(CCc2ccccc2)C1` (centres undefined) it was 0.19%.
In the case of `O=C(NN1C(=O)c2ccccc2NC1c1ccco1)c1ccc([N+](=O)[O-])cc1` (centres undefined), the inhibition is 8.9%.
For `CCC1CCCCN1CCCNC(=O)CC1Oc2ccccc2NC1=O` (centres undefined) the value was 7.18%; for `Cc1ccc(Nc2nnc(SCC(=O)NC(Cc3c[nH]c4ccccc34)C(=O)O)s2)cc1` (centres undefined), 22%.
For `Oc1c(Cl)cc(Cl)c2c1NCCC2` the value was 7.06%.
In the case of `Cc1nc2ccccc2c2oc(C(=O)NC3CC3)cc12` it was 1.86%; in that of `Cc1c(/C=N/NC(=O)c2cc(C(C)(C)C)[nH]n2)c2ccccc2n1C`, 4.3%.
On to `Cc1ccc(OCC(=O)Nc2cccc(-c3nnc(-c4ccccc4)o3)c2)c(C)c1`, for which the inhibition was 2.43%.
For `CCOc1cccc(C(=O)NC(=S)Nc2cccnc2)c1` the value was 6.93%.
In the case of `C/C(=N/NC(=O)CCc1c(C)n[nH]c1C)c1cccc([N+](=O)[O-])c1` it was 0.36%; in that of `Cc1ccc(C)c2c1cc(C)c1nnc(SCC(=O)N3CCCc4ccccc43)n12`, 3.01%.
For `CC(C)C(=O)Nc1cccc(-c2nc3ccccc3o2)c1` the value was 1.29%; for `CC(=O)NC1CCN(CC(=O)Nc2cccc([N+](=O)[O-])c2)CC1`, 1.46%; for `COC(=O)N1CCCc2cc(C)ccc21`, -4.46%.
With `CCN(CC)CCCNC(=O)c1ccc(N2CCCCC2)c(NS(=O)(=O)c2ccc(C)cc2)c1`, the inhibition is -3.11%.
For `CCC(C)(C)NC(=O)C(c1cccnc1)N(C(=O)c1csnn1)c1ccccc1` (centres undefined) the value was -0.28%.
In the case of `CC(C)CC(C(=O)Nn1cnnc1)N1C(=O)c2ccccc2C1=O` (centres undefined), the inhibition was 25.1% (active).
For `Nc1nonc1-c1nc2ccccc2n1CC(=O)O` the value was 11.2%.
In the case of `CC(Sc1nc(N)cc(=O)[nH]1)C(=O)Nc1cccc(Cl)c1` (centres undefined) it was 14.1%; in that of `COC(=O)c1ccc(OC(=O)CCN2c3ccccc3Sc3ccccc32)cc1`, -4.42%; in that of `Cc1ccc2c(c1)-c1c(cnn1CC(=O)N(Cc1ccco1)C1CCCCC1)CO2`, 4.81%.
For `CN(CCc1ccccn1)C(=O)Nc1ccc(C(C)(C)C)cc1` the value was 2.28%; for `CCn1c(O)c(/C=N/N=C2CCCCC2)c2cc(C3=NNC(=O)CC3)ccc21`, 4.81%.
Turning to `CCc1ccc(NC(=O)CSc2nc3n[nH]c(C)c3c(=N)n2-c2cccc(OC)c2)cc1`, the inhibition is 3.02%.
In the case of `COc1cc(/C=C2/C(=N)N3C(c4ccccc4)=CSC3=NC2=O)ccc1OCC(=O)O` it was 8.04%; in that of `N#Cc1cc2c(N)c(C(=O)Nc3ccccc3)sc2nc1N`, -0.33%; in that of `Cc1ccc(S(=O)(=O)Nc2ccc(Cl)cc2C(=O)c2ccccc2)cc1`, 3.73%.
For `CCN(CC)Cc1c(O)c(Cl)cc2c(C)c(C)c(=O)oc12` the value was 23.6% (active); for `Cc1cc(CN(C)C(=O)CC2C(=O)NCCN2Cc2c(F)cccc2Cl)n[nH]1` (centres undefined), -2.19%.
Turning to `CN1CCc2c(OCc3ccc(F)cc3)cccc2C1=O`, the inhibition is 3.15%.
In the case of `COc1ccc(Nc2nc3ccccc3nc2NS(=O)(=O)c2cccs2)cc1` it was 10.1%; in that of `CC(O)CNCCCOc1ccc(Cl)cc1C(C)(C)C` (centres undefined), 2.63%.
In the case of `Cn1nnnc1Sc1c(Cl)cccc1[N+](=O)[O-]`, the inhibition is -3.63%.
In the case of `O=S(=O)(Nc1ccc(-c2nc3cccnc3s2)cc1)c1ccc(Cl)s1`, the inhibition is 13.1%.
In the case of `Cc1cccc(NC(=O)N(Cc2cc3cc(C)cc(C)c3[nH]c2=O)CC2COCCO2)c1` (centres undefined) it was 2.91%; in that of `COC(=O)c1ccc(COc2ccc(/C=N/Nc3cccc(C(=O)O)c3)cc2)cc1`, 5.29%; in that of `COc1cc(C(=O)Nc2ccc(S(=O)(=O)Nc3ncccn3)cc2)c([N+](=O)[O-])cc1OC`, 1.81%.
For `CCSC1=NSC2=NC(=O)/C(=C\c3coc4ccccc4c3=O)C(=N)N12` the value was 19.9%; for `O=c1c2ccccc2nc(-c2cccc(Cl)c2)n1O`, 26.1% (active).
For `Cc1cccc2cc(C#N)c(SCC#N)nc12` the value was 4.01%; for `O=C1/C(=C/c2ccc(O)c([N+](=O)[O-])c2)SC(=S)N1Cc1ccccc1`, 10.2%; for `O=[n+]1c2c(n([O-])c3cc(Br)ccc31)CCC2`, 16.4%.
For `Cc1ccc(C)c(N(C)C(=O)c2cc3c(=O)[nH]c4ccc(C)cc4c3s2)c1`, the inhibition is -2.28%.
In the case of `Nc1cc2c(cc1[N+](=O)[O-])OCO2` it was 7.4%; in that of `COc1ccc(C(=O)COc2ccc(F)cc2)c(O)c1C`, 0.41%.
For `CCCCc1cc(=O)oc2cc(OCc3cc(OC)c(OC)c(OC)c3)c(Cl)cc12` the value was -3.71%.
